In PubChem BioAssay (NCI):
Compounds without any hit were thinned out: in the full panel of roughly 79,000, 15% have a hit. A number with no mark means an inactive call. Activity calls are given as the source filed them. No stated cut-off is given here; in the data, active means growth inhibition above about 70%; inactive means the rest.

Legend:
[1] = NCI Yeast Anticancer Drug Screen. Data for the rad50 strain (AID 155);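 further: 0% = growth of vehicle-only cultures of the same strain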; settings: S. cerevisiae rad50 strain growth inhibition, hits give high values
Summary of the method: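 Vehicle-treated cultures provide the reference for the growth inhibition reported for compound-exposed, repair-deficient yeast.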

[2] = NCI Yeast Anticancer Drug Screen. Data for the mec2-1 strain (AID 157); settings: S. cerevisiae mec2-1 strain, hits give high values
Summary of the method: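 Strain: mec2-1 (DNA repair/cell cycle alteration). Compound exposure, then growth measured; inhibition expressed relative to vehicle.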

[3] = NCI Yeast Anticancer Drug Screen. Data for the sgs1 mgt1 strain (AID 161);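 further: 0% = growth of cultures given vehicle only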; settings: S. cerevisiae sgs1 mgt1 strain, hits give high values
Summary of the method: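 Mutant yeast exposed to compound; growth scored against vehicle-only wells.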

[4] = NCI Yeast Anticancer Drug Screen. Data for the cln2 rad14 strain (AID 165);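 further: 0% = growth equal to vehicle treated cultures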; settings: S. cerevisiae cln2 rad14 strain, hits give high values
Summary of the method: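 Compounds are applied to the cln2 rad14 yeast strain, and growth is then compared with that of vehicle-treated cultures to give inhibition.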

[5] = NCI Yeast Anticancer Drug Screen. Data for the bub3 strain (AID 167); settings: S. cerevisiae bub3 mutant strain, hits give high values
Summary of the method: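 Mutant yeast screening strain plus compound; vehicle-treated cultures serve as the 0% inhibition reference.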

[6] = NCI Yeast Anticancer Drug Screen. Data for the mlh1 rad18 strain (AID 175); settings: S. cerevisiae mlh1 rad18 strain growth inhibition, hits give high values
Summary of the method: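 Read-out is yeast growth inhibition, calculated against vehicle-only controls. The compound was applied to a strain engineered with DNA damage repair alterations.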

[7] = at 5.0 µM (retest, dose inferred, filed as 0.5)
[8] = at 50.0 µM (retest, dose inferred, filed as 5.0)

SMILES	growth inhibition [1, 7]	growth inhibition [1, 8]	growth inhibition ([1]; at 50.0 µM)	growth inhibition [2, 7]	growth inhibition [2, 8]	growth inhibition ([2]; at 50.0 µM)	growth inhibition [3, 7]	growth inhibition [3, 8]	growth inhibition ([3]; at 50.0 µM)	growth inhibition [4, 7]	growth inhibition [4, 8]	growth inhibition ([4]; at 50.0 µM)	growth inhibition [5, 7]	growth inhibition [5, 8]	growth inhibition ([5]; at 50.0 µM)	growth inhibition [6, 7]	growth inhibition [6, 8]	growth inhibition ([6]; at 50.0 µM)
ONC1=Nc2ccccc2OCc2cc(Br)c(Br)cc2COc2ccccc2N=C1NO	22%	96% (active)	88% (active)	19%	98% (active)	91.1% (active)	18%	89% (active)	91.5% (active)	-1%	81% (active)	89.4% (active)	13%	91% (active)	90.9% (active)	31%	97% (active)	87.9% (active)
COc1cc(OC)c(C2CC(C)(OC)Oc3cc4c(cc32)OCO4)c(OC)c1 (configuration not stated)	4%	10%	4.35%	6%	3%	17.1%	2%	12%	3.8%	5%	-4%	5.45%	0%	-1%	-2.6%	5%	19%	27.9%
O=S(=O)(NC(=S)Nc1ccccc1)c1ccc(Br)cc1	-4%	24%	42.9%	-3%	50%	47.1%	7%	53%	37.5%	-1%	2%	79.5% (active)	-3%	42%	67.8%	21%	68%	65.8%
c1ccc2c(CCc3ccncc3)c[nH]c2c1	2%	78% (active)	46.8%	-4%	59%	45.1%	11%	82% (active)	50.1%	-13%	69%	6.25%	-10%	75% (active)	4.8%	-13%	65%	57.5%
CCCCCC1OC1CC1OC1CCCCCCCC(=O)OC (configuration not stated)	-2%	1%	36.5%	-1%	-2%	18.8%	-4%	4%	40.4%	-4%	-8%	-27.4%	-1%	-7%	50.1%	4%	1%	59%
CCCCCCCCCCCC(=O)OCC(C)C	5%	-19%	0.95%	-7%	20%	-13%	0%	4%	7.55%	20%	-11%	-3.95%	0%	-18%	-2.1%	-16%	-8%	15.5%
CC1(C)N([O-])[N+](=O)C1(Br)c1ccccc1 (configuration not stated)	22%	99% (active)	86.7% (active)	17%	100% (active)	93.8% (active)	-6%	95% (active)	92.6% (active)	8%	64%	90.2% (active)	-24%	96% (active)	87.5% (active)	25%	99% (active)	84.5% (active)
O=S(=O)(Nc1ccccc1)c1ccccc1C=C(c1ccccc1)c1ccccc1	37%	75% (active)	85.1% (active)	35%	90% (active)	86% (active)	46%	90% (active)	86.5% (active)	13%	84% (active)	80.3% (active)	43%	82% (active)	80.3% (active)	81% (active)	84% (active)	85.8% (active)
O=C(O)c1cc(C(=O)O)c(C(=O)O)cc1C(=O)O.[NH-]C1CCCC1.[NH-]C1CCCC1.[NH-]C1CCCC1.[NH-]C1CCCC1.[Pt+2].[Pt+2]	4%	99% (active)	99.5% (active)	10%	100% (active)	99.6% (active)	15%	99% (active)	99.5% (active)	0%	99% (active)	99% (active)	-1%	99% (active)	99% (active)	16%	99% (active)	99% (active)
O=[N+]([O-])C1(CO)COC(CCc2ccccc2)OC1 (configuration not stated)	-2%	5%	67.7%	0%	3%	78.2% (active)	2%	5%	82.3% (active)	2%	3%	97.5% (active)	-2%	-3%	65.5%	0%	3%	98.4% (active)
C[Si](C)(C)C1=C([Si](C)(C)C)C(Cl)(Cl)C1=O	10%	32%	12%	12%	17%	9.35%	20%	49%	72.2% (active)	6%	40%	45.5%	16%	33%	29.2%	18%	38%	32.4%
CSC(=Nc1ccc(Cl)cc1)N1CC=Cc2ccccc21	2%	-1%	-1.85%	-13%	12%	5.85%	-15%	23%	43.4%	9%	-4%	42.8%	49%	82% (active)	81.8% (active)	0%	-1%	12.3%
Cc1cc(C(O)(C(F)(F)F)C(F)(F)F)cc(C(O)(C(F)(F)F)C(F)(F)F)c1	-1%	99% (active)	97.2% (active)	12%	99% (active)	98.3% (active)	-6%	99% (active)	52.8%	-4%	99% (active)	95.7% (active)	6%	98% (active)	96% (active)	1%	99% (active)	97.8% (active)
COc1cccc2c1C(=O)c1c(O)c3c(c(O)c1C2=O)CC(O)(C(=O)CO)CC3OC1CC(N)C(O)C(C)O1.[Cl][Pt+2][Cl].[NH2-].[NH2-] (configuration not stated)	12%	85% (active)	74.5% (active)	9%	47%	49.5%	11%	83% (active)	78% (active)	8%	87% (active)	43.5%	0%	56%	34.5%	29%	94% (active)	88.7% (active)
CC(=O)/C(=C\c1cccs1)C(=O)CCN(C)C	11%	25%	9.05%	15%	28%	17.2%	10%	29%	34%	20%	27%	19.5%	4%	23%	-2.2%	22%	30%	50.1%
O=C(Nc1cccc(Cl)c1)c1ccc([N+](=O)[O-])cc1	10%	8%	-8.65%	-11%	-6%	-10.8%	6%	4%	-12.7%	4%	17%	-27.4%	23%	32%	-6.8%	17%	26%	-0.9%
O=[N+]([O-])c1ccc2c(c1)[nH]c1ccccc12	-138%	36%	93.2% (active)	-45%	-32%	40.1%	-65%	-11%	73.8% (active)	-57%	-63%	68.6%	-66%	-40%	69.2%	-139%	-10%	89% (active)
CC(C)=CCC/C(C)=C/COc1ccc(/C=C2/C(=O)N(O)[C@@H](C)C(=O)N2O)cc1	51%	97% (active)	80.8% (active)	52%	98% (active)	78.2% (active)	66%	92% (active)	78.9% (active)	54%	89% (active)	70.7% (active)	68%	97% (active)	83.3% (active)	32%	96% (active)	79.2% (active)
Nc1nc(=O)n(C2OC(CO)C(O)C2O)cc1[N+](=O)[O-] (configuration not stated)	-10%	-9%	-5.75%	-6%	-15%	18.9%	-2%	-5%	4.45%	-40%	-13%	-10.2%	-7%	1%	-12.7%	1%	-5%	17.9%
